PubChem BioAssay (NCI)
About 79,000 compounds went through this panel and 15% of them were active in at least one assay; those are over-represented in the sample as a whole. A number with no mark means an inactive call. Active and inactive are the calls of the source. Rule as the data show it: active = growth inhibition above about 70%; inactive = the rest.

Experiments:
[1] = NCI Yeast Anticancer Drug Screen. Data for the rad52 strain (AID 147);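 also: 0% = growth of vehicle-treated control cultures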; conditions: S. cerevisiae rad52 mutant growth inhibition, active compounds read high
Procedure, shortened: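 Vehicle-treated cultures served as the reference for growth inhibition of compound-exposed yeast bearing a DNA repair mutation.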

[2] = NCI Yeast Anticancer Drug Screen. Data for the wt1 strain (AID 149);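 also: 0% = growth of vehicle-treated wt1 cultures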; conditions: S. cerevisiae wt1 strain (SPY 50644) growth inhibition, active compounds read high
Procedure, shortened: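 Compounds are added to wt1 yeast cultures. Growth is then measured. Inhibition is expressed relative to vehicle-treated controls.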

[3] = NCI Yeast Anticancer Drug Screen. Data for the rad50EPP+ strain (AID 151);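 also: 0% = growth of vehicle-treated control cultures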; conditions: S. cerevisiae rad50 mutant strain, active compounds read high
Procedure, shortened: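 In this screen, rad50EPP+ yeast were exposed to compounds. Growth inhibition was scored against vehicle-treated controls.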

[4] = NCI Yeast Anticancer Drug Screen. Data for the mgt1 strain (AID 153); conditions: S. cerevisiae mgt1 mutant growth inhibition, active compounds read high
Procedure, shortened: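 mgt1 strain exposed; growth vs vehicle control recorded as inhibition.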

[5] = NCI Yeast Anticancer Drug Screen. Data for the rad50 strain (AID 155);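 also: 0% = growth of vehicle-only cultures of the same strain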; conditions: S. cerevisiae rad50 strain growth inhibition, active compounds read high
Procedure, shortened: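 Inhibition values express reduced yeast growth in compound-treated cultures relative to vehicle-treated controls.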

[6] = NCI Yeast Anticancer Drug Screen. Data for the mec2-1 strain (AID 157); conditions: S. cerevisiae mec2-1 strain, active compounds read high
Procedure, shortened: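 Vehicle-treated cultures served as reference for growth inhibition of compound-exposed mec2-1 yeast.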

[7] = NCI Yeast Anticancer Drug Screen. Data for the rad14 strain (AID 159);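 also: 0% = growth of vehicle-treated control cultures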; conditions: S. cerevisiae rad14 strain growth inhibition, active compounds read high
Procedure, shortened: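 A mutant yeast strain defective in DNA damage repair is treated with compound; inhibition of its growth is scored against untreated, vehicle-exposed cultures.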

[8] = NCI Yeast Anticancer Drug Screen. Data for the sgs1 mgt1 strain (AID 161);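 also: 0% = growth of cultures given vehicle only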; conditions: S. cerevisiae sgs1 mgt1 strain, active compounds read high
Procedure, shortened: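 Test agents were incubated with a DNA-repair-mutant yeast strain. Growth was then read and compared against vehicle-treated controls.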

[9] = NCI Yeast Anticancer Drug Screen. Data for the CLN2oe strain (AID 163);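 also: 0% = growth of vehicle-only control cultures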; conditions: S. cerevisiae CLN2oe strain, active compounds read high
Procedure, shortened: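 Inhibition relative to vehicle-treated yeast is reported. Cells: strain with genetic alteration in cell-cycle control, grown with compound.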

[10] = NCI Yeast Anticancer Drug Screen. Data for the cln2 rad14 strain (AID 165);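 also: 0% = growth equal to vehicle treated cultures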; conditions: S. cerevisiae cln2 rad14 strain, active compounds read high
Procedure, shortened: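 Each compound was tested on cln2 rad14 yeast. Inhibition of growth was calculated against vehicle-exposed controls.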

[11] = NCI Yeast Anticancer Drug Screen. Data for the bub3 strain (AID 167); conditions: S. cerevisiae bub3 mutant strain, active compounds read high
Procedure, shortened: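 Steps: expose the mutant yeast strain to compound; grow alongside vehicle-treated cultures; measure growth; express inhibition against the vehicle cultures.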

[12] = NCI Yeast Anticancer Drug Screen. Data for the wt2 strain (AID 169);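 also: 0% = growth of vehicle-treated yeast cultures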; conditions: S. cerevisiae wt2 strain growth inhibition, active compounds read high
Procedure, shortened: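 Inhibition of yeast growth was determined after compound treatment, normalised to controls receiving only vehicle.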

[13] = NCI Yeast Anticancer Drug Screen. Data for the mlh1 strain (AID 171);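 also: 0% = growth of vehicle-treated control cultures of the same strain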; conditions: S. cerevisiae mlh1 strain growth inhibition, active compounds read high
Procedure, shortened: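 Vehicle-normalised growth inhibition of a repair- or checkpoint-altered yeast strain following compound treatment.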

[14] = NCI Yeast Anticancer Drug Screen. Data for the sgs1 strain (AID 173);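 also: 0% = growth of vehicle-only control cultures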; conditions: S. cerevisiae sgs1 mutant, active compounds read high
Procedure, shortened: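 Screen format: yeast with repair or checkpoint alterations, compound exposure, growth read relative to vehicle.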

[15] = NCI Yeast Anticancer Drug Screen. Data for the mlh1 rad18 strain (AID 175); conditions: S. cerevisiae mlh1 rad18 strain growth inhibition, active compounds read high
Procedure, shortened: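 Vehicle-treated cultures served as the reference for growth inhibition in a yeast strain carrying DNA damage repair alterations exposed to each compound.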

[16] = NCI Yeast Anticancer Drug Screen. Data for the rad18 strain (AID 177); conditions: S. cerevisiae rad18 mutant growth inhibition, active compounds read high
Procedure, shortened: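 Test articles were incubated with altered yeast defective in DNA damage repair. Results are given as inhibition of growth versus vehicle.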

[17] = at 5.0 µM (retest, dose inferred, filed as 0.5)
[18] = at 50.0 µM (retest, dose inferred, filed as 5.0)

SMILES: Oc1[nH]c2ccccc2c1N=NC(=S)N1CCCCC1
- growth inhibition ([1]; at 1.2 µM): 6%
- growth inhibition ([1]; at 3.7 µM): 11%
- growth inhibition ([1]; at 11.0 µM): 19%
- growth inhibition ([1]; at 33.0 µM): 97% (active)
- growth inhibition ([1]; at 100.0 µM): 98% (active)
- growth inhibition ([2]; at 1.2 µM): -1%
- growth inhibition ([2]; at 3.7 µM): 0%
- growth inhibition ([2]; at 11.0 µM): 4%
- growth inhibition ([2]; at 33.0 µM): 90% (active)
- growth inhibition ([2]; at 100.0 µM): 98% (active)
- growth inhibition ([3]; at 1.2 µM): 6%
- growth inhibition ([3]; at 3.7 µM): 16%
- growth inhibition ([3]; at 11.0 µM): 28%
- growth inhibition ([3]; at 33.0 µM): 39%
- growth inhibition ([3]; at 100.0 µM): 58%
- growth inhibition ([4]; at 1.2 µM): 0%
- growth inhibition ([4]; at 3.7 µM): 1%
- growth inhibition ([4]; at 11.0 µM): 23%
- growth inhibition ([4]; at 33.0 µM): 97% (active)
- growth inhibition ([4]; at 100.0 µM): 99% (active)
- growth inhibition ([5]; at 1.2 µM): 5%
- growth inhibition ([5]; at 3.7 µM): 11%
- growth inhibition [5, 17]: 11%
- growth inhibition ([5]; at 11.0 µM): 13%
- growth inhibition ([5]; at 33.0 µM): 97% (active)
- growth inhibition [5, 18]: 99% (active)
- growth inhibition ([5]; at 50.0 µM): 75.5% (active)
- growth inhibition ([5]; at 100.0 µM): 98% (active)
- growth inhibition ([6]; at 1.2 µM): 4%
- growth inhibition ([6]; at 3.7 µM): 6%
- growth inhibition [6, 17]: 41%
- growth inhibition ([6]; at 11.0 µM): 23%
- growth inhibition ([6]; at 33.0 µM): 97% (active)
- growth inhibition [6, 18]: 98% (active)
- growth inhibition ([6]; at 50.0 µM): 80.4% (active)
- growth inhibition ([6]; at 100.0 µM): 99% (active)
- growth inhibition ([7]; at 1.2 µM): 4%
- growth inhibition ([7]; at 3.7 µM): -3%
- growth inhibition ([7]; at 11.0 µM): 9%
- growth inhibition ([7]; at 33.0 µM): 97% (active)
- growth inhibition ([7]; at 100.0 µM): 99% (active)
- growth inhibition [8, 17]: -8%
- growth inhibition [8, 18]: 99% (active)
- growth inhibition ([8]; at 50.0 µM): 87% (active)
- growth inhibition ([9]; at 1.2 µM): 2%
- growth inhibition ([9]; at 3.7 µM): -4%
- growth inhibition ([9]; at 11.0 µM): 20%
- growth inhibition ([9]; at 33.0 µM): 98% (active)
- growth inhibition ([9]; at 100.0 µM): 99% (active)
- growth inhibition [10, 17]: 0%
- growth inhibition [10, 18]: 99% (active)
- growth inhibition ([10]; at 50.0 µM): 84.8% (active)
- growth inhibition ([11]; at 1.2 µM): -1%
- growth inhibition ([11]; at 3.7 µM): 5%
- growth inhibition [11, 17]: -18%
- growth inhibition ([11]; at 11.0 µM): 15%
- growth inhibition ([11]; at 33.0 µM): 91% (active)
- growth inhibition [11, 18]: 99% (active)
- growth inhibition ([11]; at 50.0 µM): 90.3% (active)
- growth inhibition ([11]; at 100.0 µM): 96% (active)
- growth inhibition ([12]; at 1.2 µM): 5%
- growth inhibition ([12]; at 3.7 µM): 6%
- growth inhibition ([12]; at 11.0 µM): 13%
- growth inhibition ([12]; at 33.0 µM): 94% (active)
- growth inhibition ([12]; at 100.0 µM): 99% (active)
- growth inhibition ([13]; at 1.2 µM): 4%
- growth inhibition ([13]; at 3.7 µM): 4%
- growth inhibition ([13]; at 11.0 µM): 16%
- growth inhibition ([13]; at 33.0 µM): 96% (active)
- growth inhibition ([13]; at 100.0 µM): 98% (active)
- growth inhibition ([14]; at 1.2 µM): 14%
- growth inhibition ([14]; at 3.7 µM): 16%
- growth inhibition ([14]; at 11.0 µM): 28%
- growth inhibition ([14]; at 33.0 µM): 99% (active)
- growth inhibition ([14]; at 100.0 µM): 99% (active)
- growth inhibition [15, 17]: 22%
- growth inhibition [15, 18]: 99% (active)
- growth inhibition ([15]; at 50.0 µM): 86.5% (active)
- growth inhibition ([16]; at 1.2 µM): 5%
- growth inhibition ([16]; at 3.7 µM): 9%
- growth inhibition ([16]; at 11.0 µM): 24%
- growth inhibition ([16]; at 33.0 µM): 89% (active)
- growth inhibition ([16]; at 100.0 µM): 97% (active)

SMILES: C/C(=N\Nc1ccc([N+](=O)[O-])cc1[N+](=O)[O-])c1sc(-n2nc(-c3ccccc3)cc2-c2ccccc2)nc1C
- growth inhibition ([1]; at 1.2 µM): -1%
- growth inhibition ([1]; at 3.7 µM): 13%
- growth inhibition ([1]; at 11.0 µM): 7%
- growth inhibition ([1]; at 33.0 µM): 0%
- growth inhibition ([1]; at 100.0 µM): 26%
- growth inhibition ([2]; at 1.2 µM): -21%
- growth inhibition ([2]; at 3.7 µM): -4%
- growth inhibition ([2]; at 11.0 µM): -13%
- growth inhibition ([2]; at 33.0 µM): -1%
- growth inhibition ([2]; at 100.0 µM): -4%
- growth inhibition ([3]; at 1.2 µM): 7%
- growth inhibition ([3]; at 3.7 µM): 22%
- growth inhibition ([3]; at 11.0 µM): 27%
- growth inhibition ([3]; at 33.0 µM): 50%
- growth inhibition ([3]; at 100.0 µM): 59%
- growth inhibition ([4]; at 1.2 µM): 18%
- growth inhibition ([4]; at 3.7 µM): 6%
- growth inhibition ([4]; at 11.0 µM): 6%
- growth inhibition ([4]; at 33.0 µM): 32%
- growth inhibition ([4]; at 100.0 µM): 60%
- growth inhibition ([5]; at 1.2 µM): -1%
- growth inhibition ([5]; at 3.7 µM): 0%
- growth inhibition [5, 17]: 25%
- growth inhibition ([5]; at 11.0 µM): -15%
- growth inhibition ([5]; at 33.0 µM): 4%
- growth inhibition [5, 18]: 62%
- growth inhibition ([5]; at 50.0 µM): 80% (active)
- growth inhibition ([5]; at 100.0 µM): 10%
- growth inhibition ([6]; at 1.2 µM): 11%
- growth inhibition ([6]; at 3.7 µM): 16%
- growth inhibition [6, 17]: 0%
- growth inhibition ([6]; at 11.0 µM): 15%
- growth inhibition ([6]; at 33.0 µM): 22%
- growth inhibition [6, 18]: 16%
- growth inhibition ([6]; at 50.0 µM): 66%
- growth inhibition ([6]; at 100.0 µM): 34%
- growth inhibition ([7]; at 1.2 µM): -7%
- growth inhibition ([7]; at 3.7 µM): -13%
- growth inhibition ([7]; at 11.0 µM): -15%
- growth inhibition ([7]; at 33.0 µM): -9%
- growth inhibition ([7]; at 100.0 µM): -6%
- growth inhibition [8, 17]: 11%
- growth inhibition [8, 18]: 57%
- growth inhibition ([8]; at 50.0 µM): 75.3% (active)
- growth inhibition ([9]; at 1.2 µM): 8%
- growth inhibition ([9]; at 3.7 µM): 12%
- growth inhibition ([9]; at 11.0 µM): 9%
- growth inhibition ([9]; at 33.0 µM): 18%
- growth inhibition ([9]; at 100.0 µM): 26%
- growth inhibition [10, 17]: 29%
- growth inhibition [10, 18]: 34%
- growth inhibition ([10]; at 50.0 µM): 61.6%
- growth inhibition ([11]; at 1.2 µM): 15%
- growth inhibition ([11]; at 3.7 µM): 25%
- growth inhibition [11, 17]: 31%
- growth inhibition ([11]; at 11.0 µM): 46%
- growth inhibition ([11]; at 33.0 µM): 42%
- growth inhibition [11, 18]: 74% (active)
- growth inhibition ([11]; at 50.0 µM): 79% (active)
- growth inhibition ([11]; at 100.0 µM): 62%
- growth inhibition ([12]; at 1.2 µM): -21%
- growth inhibition ([12]; at 3.7 µM): -22%
- growth inhibition ([12]; at 11.0 µM): -25%
- growth inhibition ([12]; at 33.0 µM): -11%
- growth inhibition ([12]; at 100.0 µM): 68%
- growth inhibition ([13]; at 1.2 µM): 1%
- growth inhibition ([13]; at 3.7 µM): -15%
- growth inhibition ([13]; at 11.0 µM): -16%
- growth inhibition ([13]; at 33.0 µM): 5%
- growth inhibition ([13]; at 100.0 µM): 25%
- growth inhibition ([14]; at 1.2 µM): 0%
- growth inhibition ([14]; at 3.7 µM): 6%
- growth inhibition ([14]; at 11.0 µM): 13%
- growth inhibition ([14]; at 33.0 µM): 11%
- growth inhibition ([14]; at 100.0 µM): 25%
- growth inhibition [15, 17]: 24%
- growth inhibition [15, 18]: 60%
- growth inhibition ([15]; at 50.0 µM): 79.3% (active)
